Assay outcomes as filed in PubChem.
Chronic BCR inh: qHTS Assay to Find Inhibitors of Chronic Active B-Cell Receptor Signaling; Potency, µM (top dose mostly 46.1 µM), most hits filed as inhibitors; ABC-DLBCL IkBa-CBG/CBR reporter, luminescence ratio, 4 h; actives 0.05% (n = 340,000); active = well fitted inhibition curve with a large enough effect in the signal ratio, with a control signal flat, not every such curve was filed as active; inconclusive = small, poorly fitted or top-dose-only effect, or effect the other way, or a change in a side signal; the % refers to the signal ratio
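Concentration-response series (up to 46 uM) were applied to TMD8 dual-reporter cells for 4 h at 37C with doxycycline. Green/red ratio, after filter-overlap correction, defined %Activity; red signal alone was normalised to basal cells and zero luminescence.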
Tb PFK block: qHTS Assay to Find Inhibitors of T. brucei phosphofructokinase; ATP-dependent 6-phosphofructokinase (Trypanosoma brucei brucei), O15648; T. brucei PFK, ADP-Glo luminescence; Potency, µM (titrated, usually from 57.5 µM), most hits filed as inhibitors; actives 0.17% (n = 330,000); note: nearly all actives have a fitted effect of over 60% in size
Target sequence (O15648 whole entry, looked up): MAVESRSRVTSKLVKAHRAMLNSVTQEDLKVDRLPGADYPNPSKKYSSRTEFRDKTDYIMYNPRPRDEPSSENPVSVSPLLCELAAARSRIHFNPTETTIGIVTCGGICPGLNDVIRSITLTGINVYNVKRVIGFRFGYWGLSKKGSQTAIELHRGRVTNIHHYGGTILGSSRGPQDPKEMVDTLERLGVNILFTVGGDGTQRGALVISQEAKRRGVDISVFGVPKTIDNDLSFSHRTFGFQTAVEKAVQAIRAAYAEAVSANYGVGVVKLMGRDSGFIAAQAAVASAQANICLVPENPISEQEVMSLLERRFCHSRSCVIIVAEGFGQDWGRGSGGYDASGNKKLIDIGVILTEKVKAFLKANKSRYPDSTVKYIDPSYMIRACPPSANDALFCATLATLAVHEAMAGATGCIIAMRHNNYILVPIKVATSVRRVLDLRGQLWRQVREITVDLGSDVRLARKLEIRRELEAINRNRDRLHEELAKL
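In TEA buffer at pH 8.0 with 5 mM MgCl2, enzyme (1.25 nM) converted F6P (0.5 mM) and ATP (0.1 mM) for 45 min at room temperature. ADP product was read by luciferase luminescence.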
LMNA splice mod: qHTS Assay for Modulators of Lamin A Splicing | HeLa LMNA splicing GFP/RFP minigene ratio, 48 h | Potency, µM (highest dose often 46.1 µM), usual class: inhibitors | actives 0.01% (n = 200,000); active = well fitted inhibition curve with a large enough effect in the signal ratio, with a control signal flat, not every such curve was filed as active; inconclusive = small, poorly fitted or top-dose-only effect, or effect the other way, or a change in a side signal; the % refers to the signal ratio
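S3 HeLa cells stably expressing lamin A-EGFP splicing minigene plus DsRed2, 600 cells/well, 48 h compound exposure at 37C. Laser-scanning cytometry; analysed as GFP (500-530 nm)/RFP (575-640 nm) total intensity ratio; 0.5% DMSO vehicle.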
Rango-impB inh: qHTS Assay for Inhibitors of Rango (Ran-regulated importin-beta cargo) - Importin beta complex formation; Potency, µM (highest dose often 92.2 µM); actives 0.031% (n = 340,000); AID 540263, 2011; Rango CFP/YFP FRET sensor + importin beta, 45 min; calls by dose curve; note: nearly all actives have a fitted effect of over 15% in size
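Inhibition scored from the CFP 486 nm/YFP 530 nm FRET ratio 45 min after adding 0.125 microM importin beta to 50 nM Rango biosensor preincubated 5 min with compound (room temperature, PBS with DTT, Tween-20, BSA). No-importin wells as positive control.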
Rango dissoc inh: qHTS Assay for Inhibitors of RanGTP induced Rango (Ran-regulated importin-beta cargo) - Importin beta complex dissociation; Biochemical FRET Rango-importin beta, RanGTP-induced dissociation; Snurportin-1 (Homo sapiens) + GTP-binding nuclear protein Ran (Homo sapiens) + Importin …; Potency, µM (doses to about 46.1 µM); actives 0.071% (n = 340,000); calls by dose curve; note: nearly all actives have a fitted effect of over 45% in size
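Rango (0.1 uM)–importin beta (0.25 uM) complex; RanGTP-RCC1 trigger; 45 min RT; CFP/YFP FRET read.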
Luc counter: Counterscreen for Luciferase (Kinase-Glo TM) Inhibition; actives 0.28% (n = 200,000); Kinase-Glo luciferase, ATP luminescence, 8 min; AID 1379, 2008; Luciferin 4-monooxygenase (Photuris pensylvanica), Q27757; Potency, µM (series often up to 38.3 µM), most hits filed as inhibitors; note: nearly all actives have a fitted effect of over 60% in size
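Kinase-Glo luciferase light output from ATP and luciferin was measured with 10 uM ATP, within the enzyme's linear range. Buffer: 50 mM imidazole pH 7.2, 50 mM KCl, 7 mM MgCl2, 0.01% Tween 20, 0.05% BSA; luminescence read after 8 min at ambient temperature.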
Hits are given with their value; – = inactive; ? = inconclusive; · = not tested or not shown; [ ] = another dose, or the depositor's remark. Only some compounds are listed: those with a hit (about 0.44% of all), similar ones and a draw of the others. Unless noted, calls come from the whole dose curve; as a rule, active = well fitted curve in the direction sought with a large enough effect; inconclusive = small, poorly fitted or top-dose-only effect, or another doubt; inactive = no such curve, though single readings can be large; an effect the other way counts as inactive or inconclusive.

SMILES	Chronic BCR inh	Tb PFK block	LMNA splice mod	Rango-impB inh	Rango dissoc inh	Luc counter
CC(=O)Nc1nc2cc3c(cc2s1)OCO3	–	–	–	–	–	–
CCN(CC)C(=O)c1ccc(C(=O)c2ccccc2)cc1	–	–	–	–	–	–
c1ccc(N2CCN(c3nc4cc5c(cc4s3)OCO5)CC2)cc1	?	–	–	–	–	–
CCS(=O)(=O)N1Cc2ccccc2CC1C(=O)Nc1cccc(OC)c1 (stereo not drawn)	?	–	·	–	–	·
C/C(=N\NC(=O)C1=NNC(=O)C1C)c1cccs1 (stereo not drawn)	?	–	–	–	–	10µM
c1c2c(cc3sc(N4CCOCC4)nc13)OCO2	?	–	–	?	–	11.2µM
C/C(=N\NC(=O)c1ccccc1O)c1cccs1	?	–	–	–	–	11.2µM
O=C(CCC1CCCCC1)Nc1c2c(nn1-c1ccc(F)cc1)CS(=O)(=O)C2	–	–[0.46 µM]	–	–	–	–
Cc1ccc(/C=C/C(=O)NCCc2cccc(Cl)c2)o1	?	–	·	?	–	·
CCCOc1ccc(/C=N/Nc2ccccc2[N+](=O)[O-])c(O)c1	–	–	–	–	–	8.91µM
Cc1ccc([N+](=O)[O-])cc1NC(=O)c1ccc2c(c1)OCO2	–	–	–	–	–	–
COc1ccc(-c2cc(C(F)(F)F)nc(S(=O)(=O)CCCC(=O)Nc3cc(C)on3)n2)cc1OC	?	–	3.98µM	–	–	–
c1c2c(cc3sc(N4CCCCC4)nc13)OCO2	?	–	?	–	–	12.6µM
CCCOc1ccc(/C=N/NC(=S)Nc2ccccc2[N+](=O)[O-])c(O)c1	?	–	?	–	–	–
C/C(=N\NC(=O)c1cccc2ccccc12)c1cccs1	–	–	·	–	–	·
